In all, about 310,000 compounds went through this assay and about 14,000 (4.5%) showed an effect of 50% or more. Effects have a minus sign here. The sample as a whole holds a higher share of strong results than the screen did.
These compounds were tested against human ether-à-go-go-related gene (hERG) potassium channel (human, UniProt Q12809) (assay: primary screen, population patch clamp on CHO cells stably expressing hERG; higher = less effect of the substance).
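Further: peak tail current of the secondary pulse compared with the same well before compound.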

Chain of human ether-à-go-go-related gene (hERG) potassium channel (Q12809 whole entry, looked up): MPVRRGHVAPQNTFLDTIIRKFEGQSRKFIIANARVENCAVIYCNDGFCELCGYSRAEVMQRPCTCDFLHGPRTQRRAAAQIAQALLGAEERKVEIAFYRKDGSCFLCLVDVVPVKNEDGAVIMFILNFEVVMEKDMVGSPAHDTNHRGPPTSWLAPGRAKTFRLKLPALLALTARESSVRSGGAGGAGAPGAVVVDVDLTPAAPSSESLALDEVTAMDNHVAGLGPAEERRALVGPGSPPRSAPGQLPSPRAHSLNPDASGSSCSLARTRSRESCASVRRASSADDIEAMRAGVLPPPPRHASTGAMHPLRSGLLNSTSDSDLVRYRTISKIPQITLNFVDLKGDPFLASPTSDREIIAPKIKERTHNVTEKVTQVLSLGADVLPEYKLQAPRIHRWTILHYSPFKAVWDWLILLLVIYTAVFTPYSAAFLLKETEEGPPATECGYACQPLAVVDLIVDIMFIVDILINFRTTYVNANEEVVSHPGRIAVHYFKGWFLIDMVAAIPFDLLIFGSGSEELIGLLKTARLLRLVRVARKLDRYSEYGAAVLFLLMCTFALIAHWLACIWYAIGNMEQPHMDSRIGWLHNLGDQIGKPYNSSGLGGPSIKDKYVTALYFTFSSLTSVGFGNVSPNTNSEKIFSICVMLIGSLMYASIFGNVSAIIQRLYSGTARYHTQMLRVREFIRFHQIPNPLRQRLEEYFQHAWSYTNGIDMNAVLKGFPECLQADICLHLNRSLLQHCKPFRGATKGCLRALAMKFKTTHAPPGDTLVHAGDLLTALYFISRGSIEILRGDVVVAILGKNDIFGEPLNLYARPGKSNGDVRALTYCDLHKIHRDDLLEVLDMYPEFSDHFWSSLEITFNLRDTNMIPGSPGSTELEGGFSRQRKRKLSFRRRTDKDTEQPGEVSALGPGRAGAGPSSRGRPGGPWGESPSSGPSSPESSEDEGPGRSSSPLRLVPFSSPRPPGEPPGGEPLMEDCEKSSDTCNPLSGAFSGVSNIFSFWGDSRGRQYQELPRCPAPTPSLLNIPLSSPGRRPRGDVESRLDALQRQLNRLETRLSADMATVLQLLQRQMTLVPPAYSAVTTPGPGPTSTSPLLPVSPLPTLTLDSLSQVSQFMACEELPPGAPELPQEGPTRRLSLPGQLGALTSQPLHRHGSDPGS

SMILES	hERG current change (%, negative = inhibition) at 10uM
CCOc1ccc2nc(N3CCCC(C(=O)NCC4CCCO4)C3)sc2c1 (stereo not drawn)	-19.1%
CCCOc1ccc(NC2=CC(=O)CC(C)(C)C2)cc1	1.89%
COc1ccc(C(=O)N2CCC(O)(c3ccc(Cl)cc3)CC2)cc1OC	-51.9%
COc1ccc(C2=NN(C(C#N)c3ccc(OC)c(OC)c3)C(c3ccccc3)C2)cc1 (stereo not drawn)	23.8%
O=C(Cc1ccccc1[N+](=O)[O-])N1CCN(c2ccccc2F)CC1	3.23%
C=CCOc1c(CNc2ccc(S(N)(=O)=O)cc2)cccc1OC	2.97%
CC(NC(=O)C1C(=O)N(CCO)C2(C)CC1c1ccccc1O2)c1ccccc1 (stereo not drawn)	-14.4%
CCOc1ccc(OCCC(=O)OCC(=O)c2c(N)n(C)c(=O)n(C)c2=O)cc1	-23%
O=C(N/N=C\c1ccc(CNS(=O)(=O)c2ccccc2)o1)C(=O)Nc1ccc(F)cc1	-22.3%
O=C(N/C(=C/c1cccc([N+](=O)[O-])c1)C(=O)N1CCCCCC1)c1ccco1	-28.2%
Cc1ccc2c(c1)N(C)/C(=C/c1cccc[n+]1C)S2.[I-]	-47.5%
CC(C)NCC(=O)Nc1c2c(nc3ccccc13)CCC2.O=C(O)C(=O)O	6.26%
O=C(COc1ncnc2ccccc12)Nc1cccc([N+](=O)[O-])c1	-2.61%
O=C(NC(=S)N1CCN(c2ccc([N+](=O)[O-])cc2)CC1)c1ccco1	-61.2%
COc1ccc(NC(=O)CS(=O)(=O)c2cn(CC(=O)N(C(C)C)C(C)C)c3ccccc23)c(OC)c1	-19.3%
CC(=O)Nc1ccc(CN2CCN(Cc3ccc(C)cc3)C(CCO)C2)cc1 (stereo not drawn)	-34.5%
Cc1ccc(C(CCNC(C)c2cccs2)c2ccco2)cc1 (stereo not drawn)	-57.1%
O=C(c1ccc(N2C(=O)CCC2=O)cc1)N1CCOCC1	7.4%
Cc1ccc(N/N=C(\C#N)C(=N)N2CCCCCC2)cc1	12.7%
Cc1c(Cl)cccc1NC(=O)Nc1ccccc1C(N)=O	19%
CCOC(=O)c1sc2nc(CN3CCN(c4cccc(C(F)(F)F)c4)CC3)[nH]c(=O)c2c1C	8.43%
CCc1cccc(CC)c1NC(=O)COc1ccccc1C(=O)c1cc(C#N)c(=O)n(C2CCCCC2)c1	14.4%

SMILES	hERG current change (%, negative = inhibition) at 10uM
Cc1ccccc1C(=O)Nc1ccnn1C1CCN(C2CCSCC2)CC1	-49.5%
COc1ccc(Br)cc1C(=O)N/N=C/c1cccnc1	-8.72%
Cn1c(CN2CCCC2)nc2cc(NS(=O)(=O)c3ccc(Cl)cc3)ccc21	-61.7%
CCOC(=O)N1CCC(N2C(=O)c3ccc(C(=O)O)cc3C2=O)CC1	9.66%
COc1ccc(Nc2nc(N3CCOCC3)nc(N3CCOCC3)n2)cc1	11.7%
CCCCN(C(=O)c1ccc2c(c1)OCCO2)c1c(N)n(CC(C)C)c(=O)[nH]c1=O	-11.7%
COc1ccc(C)cc1NC(=O)C(OC(=O)C1CC1)c1ccccc1 (stereo not drawn)	-12%
Cc1ccc(N(C)S(=O)(=O)c2csc(C(N)=O)c2)cc1C	-14.8%
COc1ccc(-c2oc(/N=C/N3CCOCC3)c(C#N)c2-c2ccc(OC)cc2)cc1	13.9%
CCN(CC)CCNC(=O)c1cc(-c2ccco2)nc2ccccc12.Cl	-65.5%
COc1ccc(/C=N/NC(=O)c2cc(OC)c(OC)c(OC)c2)cc1CN1CCc2cc(OC)c(OC)cc2C1C (stereo not drawn)	-73.4%
Cc1cc(C)c(CN2CCC(n3nccc3NC(=O)C3CCOC3)CC2)cc1C (stereo not drawn)	-19%
O=C(OCCN1CCN(C2=NS(=O)(=O)c3ccccc32)CC1)c1ccccc1F	-16.9%
COc1ccc2nc(-c3ccccc3)[nH]c2c1	-1.4%
NNC(=O)CNc1cccc(Cl)c1	15.4%
O=C(NCCC(NS(=O)(=O)OCC(Cl)(Cl)Cl)c1ccccc1)C(F)(F)F (stereo not drawn)	-16.4%
NC(=O)C1CCN(C2=C(NS(=O)(=O)c3ccc(Br)cc3)C(=O)c3ccccc3C2=O)CC1	-72.1%
COc1cc(CC(=O)OCC(=O)Nc2cc([N+](=O)[O-])ccc2F)cc(OC)c1OC	-38.9%
O=C(c1ccc(Cl)cc1)N1CCC(O)(CSc2ccc(Cl)cc2)CC1	-44.4%
Cl.Fc1ccc(COc2ccc(Br)cc2CNCC2CCCO2)cc1 (stereo not drawn)	-63.5%
O=C(c1ccco1)N1CCN(c2cccc(Cl)c2)CC1	-11.5%
CCN(CC)S(=O)(=O)c1ccc(NS(=O)(=O)c2cccc(C)c2)cc1	-20.4%

SMILES	hERG current change (%, negative = inhibition) at 10uM
Cc1cccc(C)c1N(CC(=O)N(C)Cc1ccccc1)S(C)(=O)=O	3.99%
Cc1ccc(-c2noc(CN3CCN(C(c4ccccc4)c4ccccc4)CC3)n2)cc1	7.84%
Cl.c1ccc(CN2CCN(CCN3CCn4c3nc3ccccc34)CC2)cc1	-75.8%
O=C(Nc1ccc(O)cc1)c1cc2n(n1)C(C(F)(F)F)CC(c1ccco1)N2 (stereo not drawn)	-5.45%
COc1ccc(OC)c(/C=N/N2CCN(c3ccc(Cl)cc3)CC2)c1	8.58%
Cc1ccc(S(=O)(=O)NCCC(=O)Nc2cc(S(=O)(=O)N(C)C)ccc2C)cc1C	-7.95%
COc1ccc(-c2nsc3c(N4CCCCC4C)ncnc23)cc1 (stereo not drawn)	33.3%
CCC(C)c1ccccc1N1CC(C(=O)NCCC2=CCCCC2)CC1=O (stereo not drawn)	8.97%
Cc1cccc(OCc2n(CC(=O)OC3CC(C)CCC3C(C)C)c3ccccc3[n+]2C)c1.[Cl-] (stereo not drawn)	-75%
CC(=O)c1ccc(NC(=O)Cn2cnc(S(=O)(=O)N3CCC(C)CC3)c2)cc1	21.4%
COc1ccc(N2CCN(C(=O)C34CCC(C)(C(=O)C3)C4(C)C)CC2)cc1 (stereo not drawn)	-0.453%
O=C(O)C(=O)O.O=C1CCCN1CN1CCCCC1	0.00358%
CC(C)(C)c1ccc(C(=O)N2CCC(=O)N(C(CO)Cc3ccccc3)CC2)cc1 (stereo not drawn)	-16.7%
CN1CCN(c2ccccc2NC(=O)c2cc(Br)ccc2Cl)CC1	-76.4%
CCCCC1=CC2=CC(=O)C(C)(OC(=O)CC)C(=O)C2=CN1CCc1ccccn1 (stereo not drawn)	-4.43%
CCC(C)n1c(-c2cc(OC)c(OC)c(OC)c2)nc2nc3ccccc3nc21 (stereo not drawn)	-50.9%
COCCNC(=O)C1CC2Cn3c(nc4ccccc43)C2N1C (stereo not drawn)	11.2%
CCCCCc1cc(=O)oc2c(C(CCN3CCCC(C)C3)c3cc(OC)c(OC)c(OC)c3)c(OC)cc(OC)c12 (stereo not drawn)	-64.4%
COc1ccc(-c2[nH]ncc2/C=N/NC(=O)c2ccncc2)c(OC)c1	13.8%
O=C(CCc1nc2ccccc2[nH]1)N1CCN(C(=O)c2ccco2)CC1	6.93%
COc1ccccc1C(=O)NC(=O)COc1cc(Cl)ccc1Cl	0.882%
O=C(NC1CCN(Cc2ccccc2)CC1)c1cccc(S(=O)(=O)Nc2ccc(F)cc2)c1	-63.8%

SMILES	hERG current change (%, negative = inhibition) at 10uM
Cc1cc(C)nc(SC2c3cccc4cccc(c34)C2NS(=O)(=O)c2ccccc2)n1 (stereo not drawn)	-4.8%
Cn1nc(C(F)(F)F)c(-c2ccc(Br)cc2)c1NC(=O)c1cccnc1	0.61%
Cc1cccc(N/C(N)=N/c2nc(C)cc(C)n2)c1	-28%
CN1CCN(c2ccc(C(=O)c3ccc(Br)cc3)cc2[N+](=O)[O-])CC1	-72.1%
Cc1ccccc1N1CCN(C2CCCN(C(=O)c3ccccn3)C2)CC1 (stereo not drawn)	-9.78%
Cc1nc2cc(NC(=O)Nc3ccc(N4CCOCC4)cc3)ccc2n1C	6.34%
N#Cc1ccc(C(=O)Nc2ccc([N+](=O)[O-])cc2)c(F)c1	4.42%
COc1cc2c3nnc(-c4ccccc4)c-3cn(Cc3ccc(F)cc3)c2cc1OC	-76.8%
O=c1c2c(-c3ccccc3)csc2nc2n1CCC2	14.5%
Cc1ccc(S(=O)(=O)N(C)C)cc1NC(=O)COC(=O)c1ccc2c(c1)NC(=O)CS2	-32.5%
Cc1cnc(=O)[nH]c1SCc1ccc([N+](=O)[O-])cc1	-70.1%
O=C(N/N=C/c1cccnc1)c1cc2ccccc2cc1O	5.26%
CCOc1ccc(N(CC(=O)NC2CCCC2)C(=O)CCCC(=O)Nc2ccccn2)cc1	-10.8%
CCOC(=O)C1CCN(C2=NC(=O)/C(=C/c3ccc(OC)c(OC)c3)S2)CC1	-17.8%
CCOC(=O)c1[nH]c2ccc(Br)cc2c1NC(=O)CCN1CCOCC1	2.43%
Cc1ccc(C)n1CCN1CCN(C(=O)CC#N)CC1	16.3%
Cc1ccccc1NCC(=O)N/N=C/c1c(C)c(C(=O)c2ccc(Cl)cc2)n2ccccc12	-4.11%
CC(=O)c1cc(C#N)c(SCc2ccc([N+](=O)[O-])cc2)nc1C	17.7%
Brc1ccc(CN2C3=NCCCN3c3ccccc32)cc1.Cl	-74.2%
COc1ccc(OC)c(C(=O)c2c(C)oc3cc([N+](=O)[O-])c(O)c([N+](=O)[O-])c23)c1	13.3%
NC(=O)CSc1nnc(-c2cccs2)n1-c1ccccc1	10.2%

Source: article PMC4336329 (PLoS ONE, 2015)
